This test can be described thus: mammalian cell viability reduction – secondary assay, cytotoxicity control for West Nile virus antiviral project, dose response (AID 1650). The conditions noted are these: Mammalian host cell viability, cytotoxicity counter-screen; series mostly up to 10 µM.

Measured potencies and affinities stand elsewhere. The source made the active and inactive calls. How the calls were made is not given here.

For `CCN1CCN(Cc2ccc(NC(=O)c3ccc(C)c(NC(=O)N4CCNC4=O)c3)cc2C(F)(F)F)CC1`, the compound was called inactive.
Turning to `CN1CCCC(CC2Oc3ccccc3Sc3ccccc32)C1` (stereo not given), the compound was called inactive.
The same measure for `CC(=O)N1CCN(CC(=O)Nc2c(Cl)ccc(C)c2Cl)CC1`: “inactive”; for `COc1cccc(C2CC(c3c(-c4ccccc4)c4cc(Cl)ccc4[nH]c3=O)=NN2S(C)(=O)=O)c1OC` (stereo not given): “inactive”; for `CCCN(CCC)CCCNC(=S)Nc1ccc2nc(N3CCCC3)cc(C)c2c1`: “inactive”.
Turning to `CCN1CCN(c2cc(C)c3cc(NC(=S)N4CC(C)CC(C)C4)ccc3n2)CC1` (stereo not given), the call was inactive.
With `CN(C)CCNc1ncnc2c1sc1nc(N3CCCC3)c3c(c12)CC(C)(C)OC3` the entry was “inactive”.
The same measure for `CC(C)(C)c1ccc(-c2nnc(SCC(=O)Nc3sc4c(c3C#N)CCCC4)o2)cc1`: “inactive”; for `Nc1nonc1-n1nnc(C(=O)N/N=C/c2ccccc2Cl)c1CSc1ccccc1`: “inactive”; for `CN(CCCNC(=O)c1cc2c(Cl)nc3ccccc3c2s1)Cc1ccccc1`: “inactive”.
The same measure for `CCOc1ccc(NC(=O)c2c(NC(=O)CN3CCN(C)CC3)sc3c2CCC3)cc1`: “inactive”.
As to `CN1CCN(c2ccc(C(F)(F)F)cc2NC(=O)Nc2ccccc2)CC1`, the call was inactive.
With `Nc1nonc1-n1nnc(C(=O)N/N=C/c2ccc(OCc3ccccc3)cc2)c1CNc1ccccc1` the entry was “inactive”.
In the case of `COC(=O)c1ccc(/C=C2/SC(=S)N(CCCC(=O)Nc3ccc(O)cc3)C2=O)cc1`, the call was inactive.
The same measure for `CCCCCCCCCc1nc2sc3c(c2c(=O)n1NC(=O)c1ccc([N+](=O)[O-])cc1)CC(C)(C)OC3`: “inactive”; for `COc1cc2nc(N3CCN(C(=O)C4COc5ccccc5O4)CC3)nc(N)c2cc1OC` (stereo not given): “inactive”; for `Cc1cc(F)ccc1N1CCC(N2CCN(C(C)C)C(CCO)C2)CC1` (stereo not given): “inactive”.
With `COc1ccc(C2c3[nH]c4ccccc4c3CCN2C(=O)c2cc3ncccn3n2)c(F)c1` (stereo not given) the entry was “inactive”; with `O=C(NC1CCCCC1)C(c1ccc(Cl)cc1)N(C(=O)c1ccccn1)c1cccnc1` (stereo not given), “inactive”.
The same measure for `CC(C)c1ccc(/C=C/C(=O)Nc2ccc(CN3CCOCC3)cc2)cc1`: “inactive”; for `Cc1cc(C)cc(N(CC(=O)NCc2ccco2)S(=O)(=O)c2c(C)noc2C)c1`: “inactive”.
Turning to `CC(C)n1cc(/C=C2/SC(=O)N(CC(=O)Nc3ccc4c(c3)OCO4)C2=O)c2ccccc21`, the compound was classed as inactive.
With `CCN(CC)S(=O)(=O)c1ccc(NC(=O)CSc2nnc(-c3cccc(OC)c3)n2C)cc1`, the result was inactive.
The same measure for `COC1(OC)C=CC(=O)C=C1NC(=O)c1ccccc1OC(C)=O`: “inactive”.
Consider `COc1ccc(NC(=O)CSc2nc3ccccc3c(=O)n2CCCN2CCC(C)CC2)c(OC)c1`, for which the compound was classed as inactive.
With `O=C(NCCCN1CCOCC1)c1cc2c([nH]c3ccccc32)c(-c2cccc(Br)c2)n1` the entry was “inactive”; with `CCN1CCN(CCCNC(=O)c2ccc3c(Cl)c4c(nc3c2)CCCC4)CC1`, “inactive”.
Regarding `COc1ccc(-c2cc(-c3ccc(OC)cc3)nc(-c3ccc4c(c3)NC(=O)CO4)c2)cc1`, the result was inactive.
With `COc1ccc2cc(Br)ccc2c1CC(=O)NC1CC(C)(C)NC(C)(C)C1` the entry was “inactive”; with `CCN(CC)CCCNC(=O)c1cc(-c2ccccc2)c(N2CCCCC2)s1`, “inactive”.
The same measure for `CCn1ncc(CN2CCC(C(=O)Nc3cccc(-c4cccc(F)c4)c3)CC2)c1C`: “inactive”; for `CN(C)c1nc(=Nc2cccc(Cl)c2)ss1`: “inactive”; for `CN(C)CCNc1oc(COc2ccc(-c3ccccc3)cc2)nc1C#N`: “inactive”.
With `Cc1ccc(Sc2nnc(Cc3ccccc3)c3ccccc23)cc1`, the outcome was inactive.
`Cc1ccc(Nc2nc(N)c([N+](=O)[O-])c(N3CCCC(C)C3)n2)cc1C` (stereo not given): the outcome was inactive.
The same measure for `Cc1ccc(-c2cc(C(=O)NCCCN3CCCC3)c3ccccc3n2)cc1C`: “inactive”.
In the case of `O=C(CNc1cccc2ccccc12)N/N=C/c1ccc([N+](=O)[O-])o1`, the outcome was inactive.
Take `CCc1nn(CC(=O)NC2CCN(Cc3ccccc3)CC2)c(=O)c2cc3cc(F)ccc3n12`: the compound was called inactive.
As to `Cc1ccc2nc(N(CCCN(C)C)C(=O)CCc3ccccc3)sc2c1`, the compound was called inactive.
With `O=C(CN1C(=O)/C(=C/c2ccc(C(F)(F)F)cc2)Sc2ccccc21)NCCCN1CCOCC1` the entry was “inactive”.

The record behind these values is PubChem BioAssay AID1650 (Southern Research Specialized Biocontainment Screening …, 2009).
